# Hit rate of the full screen: of about 2,300 compounds, about 330 (14%) showed activity. These entries were drawn from the full list. A number with no mark means an inactive call.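 Rule for the calls: active = median modified Z-score above 1.96; inactive = 1.96 or below.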
# Test system: HepG2 Srxn1-GFP reporter cells (+30 nM CDDO-Me)
# Experiment: Srxn1-GFP intensity median modified Z-score relative to plate median; higher = stronger NRF2 / oxidative stress reporter activation, active = hit call of the paper
# Details: 10 µM; exposure time: 24h
# In short: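 Compound at 10 μM was applied with an NRF2 activator at 30 nM to HepG2 Srxn1-GFP BAC reporter cells for 24 h, in DMSO at no more than 0.1%, using three replicate 96-well plates seeded at 20,000 cells per well. Fixed, Hoechst-stained cells were imaged confocally and cytoplasmic GFP was scored for each cell, with images under 100 cells left out. The figure reported is the replicate median of the per-plate modified Z-score of GFP intensity. Scaling relied on 1.4826 × median absolute deviation.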
row,SMILES,Srxn1-GFP intensity median modified Z-score
1,CNNC [euspeclibcmpd2278],-0.486
2,O=C(O)CCC1NCC2CC1CN1CCCCC21 (configuration not stated) [euspeclibcmpd2022],-0.148
3,O=C1CCCC2C3C[C@H](CN12)[C@@H]1CCCCN1C3 (some centres not stated) [euspeclibcmpd1695],-0.101
4,CCC(=O)O[C@H]1CCC2C3CC=C4CC(=O)CC[C@]4(C)C3CC[C@@]21C (some centres not stated) [euspeclibcmpd7],0.269
5,C[N+]1(C)C2CCC1CC(OC(=O)C(CO)c1ccccc1)C2 (configuration not stated) [euspeclibcmpd790],-0.464
6,CN1CCCCC1c1ccc(-c2cccnc2)nc1 (configuration not stated) [euspeclibcmpd1697],-0.301
7,C[N+]12CCC(CC1)C(OC(=O)C(O)(c1ccccc1)c1ccccc1)C2 (configuration not stated) [euspeclibcmpd67],0.0285
8,O=P1(N(CCCl)CCCl)NCCCO1 (configuration not stated) [euspeclibcmpd2335],-0.33
9,N=c1nc[nH][nH]1 [euspeclibcmpd1771],-0.334
10,COc1ccc(C(=O)N2CCCC2=O)cc1 [euspeclibcmpd835],1.03
11,NC(Cc1ccc(N(CCCl)CCCl)cc1)C(=O)O (configuration not stated) [euspeclibcmpd181],0.947
12,COc1cc2c(cc1OC)-c1c(oc3c4c(ccc3c1=O)OC(C(C)C)C4)CO2 (configuration not stated) [euspeclibcmpd1802],-0.169
13,C=C(C)[C@H]1Cc2c(ccc3c2O[C@@H]2COc4cc(OC)c(OC)cc4C2C3=O)O1 (some centres not stated) [euspeclibcmpd1688],63.1 (active)
14,COc1cc2c(cc1OC)C1C(=O)c3ccc4oc(C(C)C)cc4c3O[C@@H]1CO2 (some centres not stated) [euspeclibcmpd1384],0.895
15,C=C(C)C1Cc2c(ccc3c(=O)c4c(oc23)COc2cc(OC)c(OC)cc2-4)O1 (configuration not stated) [euspeclibcmpd1633],0.389
16,COc1cc2c(cc1OC)C1C(=O)c3ccc4c(c3O[C@@H]1CO2)CC(C(C)C)O4 (some centres not stated) [euspeclibcmpd1349],54.1 (active)
17,CCC1(c2ccc(N)cc2)CCC(=O)NC1=O (configuration not stated) [euspeclibcmpd20],-0.169
18,C[C@]12CCC(=O)C=C1CCc1ccc(O)cc12 [euspeclibcmpd2145],-0.0198
19,NC(=O)c1cc([N+](=O)[O-])cc([N+](=O)[O-])c1 [euspeclibcmpd211],1.85
20,CC(=O)O[C@H]1CC[C@@]2(C)C(=CCC3C2CC[C@]2(C)C(=O)CCC32)C1 (some centres not stated) [euspeclibcmpd1015],-0.448
21,CC1[C@H](C)OC(=O)CC(O)CC(O)CC(O)CCC(O)C(O)C[C@]2(O)CC(O)C(C(=O)O)C(CC(OC3O[C@H](C)[C@@H](O)[C@H](N)[C@@H]3O)/C=C/C=C/C=C/C=C/CC/C=C/C=C/[C@H](C)[C@H]1O)O2 (some centres not stated) [euspeclibcmpd218],0.964

row,SMILES,Srxn1-GFP intensity median modified Z-score
1,c1ccc2c(c1)OCC(C1=NCCN1)O2 (configuration not stated) [euspeclibcmpd1238],0.16
2,COc1cccc([C@]2(O)CCCC[C@H]2CN(C)C)c1 [euspeclibcmpd765],-0.221
3,NC(=O)C[S+]([O-])C(c1ccccc1)c1ccccc1 (configuration not stated) [euspeclibcmpd2299],0.327
4,O=C1C=C2C=CC3C[C@@]2(O1)[C@H]1CCCCN31 [euspeclibcmpd1211],9.38 (active)
5,CC1NCCc2cc(O)c(O)cc21 (configuration not stated) [euspeclibcmpd2171],-0.549
6,CC[C@H]1C2CC3[C@@H]4N(C)c5ccccc5[C@]45C[C@@H](C2C5O)N3[C@@H]1O (some centres not stated) [euspeclibcmpd1044],-0.296
7,Cc1[nH]c2ccccc2c1CN(C)C [euspeclibcmpd2173],-0.24
8,CN1C2C[C@H](OC(=O)C(CO)c3ccccc3)C[C@H]1[C@H]1OC21 (some centres not stated) [euspeclibcmpd266],-0.44
9,Cc1cccc(C)c1N=C1NCCCS1 [euspeclibcmpd416],-0.674
10,CCOC(=O)C1C(C=C(C)C)C1(C)C (configuration not stated) [euspeclibcmpd1522],0.0825
11,C=C/C=C\CC1=C(C)C(OC(=O)C2[C@@H](C=C(C)C)C2(C)C)CC1=O (some centres not stated) [euspeclibcmpd1257],2.3 (active)
12,CC(C)=CC1C(C(=O)OCc2cccc(Oc3ccccc3)c2)C1(C)C (configuration not stated) [euspeclibcmpd1161],-0.28
13,O=C(O)CCCc1ccc(N(CCCl)CCCl)cc1 [euspeclibcmpd51],-0.412
14,C=C[C@H]1C[N@@]2CC[C@H]1C[C@H]2[C@H](O)c1ccnc2ccccc12 [euspeclibcmpd2388],-0.0385
15,O=[N+]([O-])O[C@H]1CO[C@H]2[C@@H]1OC[C@H]2O[N+](=O)[O-] [euspeclibcmpd166],-0.506
16,O=[N+]([O-])O[C@@H]1CO[C@H]2[C@@H]1OC[C@@H]2O [euspeclibcmpd605],3.27 (active)
17,Cc1cc(OC(=O)N2CCCCC2)c(C(C)C)cc1[N+](C)(C)C [euspeclibcmpd1842],0.636
18,COc1ccc(O)c(C(C)(C)C)c1 [euspeclibcmpd2212],0.639
19,O=C1c2ccccc2-c2cccc3cccc1c23 [euspeclibcmpd1379],0.148
20,C=C(C)c1cc2cc(C(C)=O)c(O)cc2o1 [euspeclibcmpd1716],10.1 (active)
21,O=C(O)CCCO [euspeclibcmpd2162],-0.552
